In PubChem BioAssay (NCATS) one finds Potency data, which are given here for 26 compounds.

Inconclusive results are not listed. Active and inactive are the calls of the source. Calls come from the whole dose curve; as a rule, active = well fitted curve in the direction sought with a large enough effect; inconclusive = small, poorly fitted or top-dose-only effect, or another doubt; inactive = no such curve, though single readings can be large; an effect the other way counts as inactive or inconclusive.

Experiment [1] concerns the target Glutathione peroxidase 1 (Homo sapiens) (UniProt P07203). Briefly: Primary qHTS Assay for Inhibitors of Recombinant Selenoprotein Glutathione Peroxidase 1 (GPX1) (AID 1845191). Note: nearly all actives have a fitted effect of over 65% in size. To be noted: recombinant GPX1, GR-coupled NADPH fluorescence, 15 min; series mostly up to 48.8 µM. In outline:
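Recombinant GPX1 (10 nM final) was preincubated with compound for 30 min at room temperature, then reacted with 1 mM GSH, 0.5 mM CHP, 0.5 mM NADPH and 100 nM glutathione reductase; NADPH fluorescence (340/450 nm) was read at 0 and 15 min.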

Experiment [2] addresses Luciferin 4-monooxygenase (Photinus pyralis) (UniProt P08659). The experiment is described as follows: Primary firefly luciferase (FLuc) qHTS assay for identification of artifact compounds. (AID 1845220). Note: nearly all actives have a fitted effect of over 60% in size. To be noted: purified firefly luciferase, luminescence, 5 min; series mostly up to 54.1 µM. In outline: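 In this counter-screen for luciferase artifacts, test compounds met substrate (10 uM each luciferin and ATP) before 10 nM enzyme started the reaction. Light output was measured 5 min later.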
A general note: Quantitative high-throughput screening tests each substance at several concentrations.

The nature of experiment [3]: Primary fluorescence-based thiol-reactive (MSTI) qHTS assay for identification of artifact compounds. (AID 1845221). Note: nearly all actives have a fitted effect of over 65% in size. Note: potency is the fitted concentration of half-maximal effect. To be noted: MSTI thiol-reactivity probe, 1 h; series mostly up to 53.8 µM. The gist of the method:
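First, 4 uM MSTI in 2% DMSO/PBS pH 7.4 was dispensed; next, compounds were added; then plates sat 1 h at room temperature without light. Finally, emission at 598 nm was recorded.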

Experiment [4] deals with Nanoluciferase (engineered Oplophorus gracilirostris luciferase). Briefly: Primary Nanoluciferase (NLuc) qHTS assay for identification of artifact compounds. (AID 1845222).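 Note: NLuc secreted into diluted conditioned medium of S16 cells.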 To be noted: NLuc-conditioned medium, Nano-Glo luminescence, 5 min; series mostly up to 54.1 µM. The gist of the method:
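Using secreted nanoluciferase in S16 culture medium (0.22 um filtered, 1:55 dilution), compounds were preincubated 15 min at RT. Signal was generated with Nano-Glo reagent (1:100) over 5 min.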

For experiment [5], the target named is Phospholipid hydroperoxide glutathione peroxidase GPX4 (Homo sapiens) (UniProt P36969). The experiment is described as follows: Primary qHTS Assay for Inhibitors of Recombinant Selenoprotein Glutathione Peroxidase 4 (GPX4) (AID 1845192). Note: nearly all actives have a fitted effect of over 65% in size. Note: potency is the fitted concentration of half-maximal effect. The note with it: recombinant GPX4, GR-coupled NADPH fluorescence, 15 min; series mostly up to 50 µM. The gist of the method: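 GR-coupled readout: 100 nM GR, 1 mM GSH, 0.5 mM NADPH; NADPH fluorescence (ex 340/em 450 nm) read at t=0 and after 15 min RT. GPX4 200 nM, preincubated 30 min with compound; substrate 0.5 mM CHP.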

The nature of experiment [6]: Primary redox qHTS assay for identification of artifact compounds. (AID 1845223). To be noted: Amplex Red/HRP redox cycling with DTT, fluorescence; series mostly up to 53.8 µM. In outline:
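Amplex Red (25 uM) and HRP (250 mU/mL) in HBSS, with compounds for 15 min, then 250 uM DTT for 30 min, room temperature, dark. Fluorescence 525/598 nm read; normalized to DMSO and 10 uM DA3003; Hill fit.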

Sequence of Glutathione peroxidase 1 (Homo sapiens) (P07203 whole entry, looked up): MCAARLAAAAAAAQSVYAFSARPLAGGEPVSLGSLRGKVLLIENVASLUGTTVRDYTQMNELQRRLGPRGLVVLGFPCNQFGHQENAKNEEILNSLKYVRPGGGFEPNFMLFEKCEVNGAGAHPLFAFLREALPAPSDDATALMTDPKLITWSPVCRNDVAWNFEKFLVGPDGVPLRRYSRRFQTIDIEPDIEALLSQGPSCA
Sequence of Phospholipid hydroperoxide glutathione peroxidase GPX4 (Homo sapiens) (P36969 whole entry, looked up): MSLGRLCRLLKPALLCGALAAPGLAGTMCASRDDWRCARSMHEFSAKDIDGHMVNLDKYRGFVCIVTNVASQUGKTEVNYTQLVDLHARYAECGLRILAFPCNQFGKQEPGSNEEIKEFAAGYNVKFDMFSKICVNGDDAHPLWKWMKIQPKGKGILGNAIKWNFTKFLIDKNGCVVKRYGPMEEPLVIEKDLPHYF

For `COc1ccc2cc(-c3cc(-c4cc(Cl)cc(Cl)c4)nn3C(C)c3ccc(C(=O)NCCC(=O)O)cc3)ccc2c1` (configuration not stated), the Potency entry in experiment [1], in experiment [2], in experiment [3] and in experiment [4] was “inactive” throughout.

With `CN1CC2CN(c3ccc4oc5ccccc5c(=O)c4c3)CC2C1` (configuration not stated), the Potency result in experiment [1], in experiment [5], in experiment [4] and in experiment [6] was “inactive” throughout.

Consider `CS(=O)(=O)c1ccc(Oc2cc(F)cc(C#N)c2)c2c1[C@H](O)C(F)(F)C2`, for which the Potency result in experiment [5] is “inactive”.

Regarding `C[C@@H]1CC[C@@]23CC[C@]4(C)[C@@](C=CC5[C@@]6(C)CC[C@H](O)C(C)(C)C6CC[C@]54C)(OC2=O)C3[C@H]1C` (some centres not stated), the Potency result in experiment [1], in experiment [5] and in experiment [4] was “inactive” each time.

For `C#CC(=O)N(c1ccc(OC)cc1OC)C(C(=O)NCC(=O)OCC)c1cccs1` (configuration not stated), the Potency entry in experiment [1], in experiment [2], in experiment [3], in experiment [4] and in experiment [6] was “inactive” each time.

`CC1(C)S[C@@H]2[C@H](NC(=O)C(C(=O)Oc3ccc4c(c3)CCC4)c3ccccc3)C(=O)N2[C@H]1C(=O)O` (some centres not stated): the Potency in experiment [5] is 8.91 µM (active).

As for `COc1ccc(C#Cc2ccc(C(=O)N3CCC[C@@H](O)C3)c(F)c2)cc1`, the Potency entry in experiment [1], in experiment [2], in experiment [3], in experiment [4] and in experiment [6] was “inactive” each time.

`CCOC(=O)COc1ccc2c(=O)cc(-c3ccccc3)oc2c1`: the Potency entry in experiment [5] is “inactive”.

With `Cn1sc(=O)n(Cc2ccccc2)c1=O`, the Potency entry in experiment [1], in experiment [3] and in experiment [6] was “inactive” throughout.

`O=C([C@@H](Cc1cccc(C(F)(F)F)c1)NS(=O)(=O)c1cc(F)c2c(c1)CCNC2)N1CCCC1`: the Potency result in experiment [1], in experiment [2], in experiment [3], in experiment [4] and in experiment [6] was “inactive” throughout.

Take `CC[C@H](C)/C=C(C)/C=C/C1=CC2=CC(=O)[C@]3(C)OC(=O)[C@@H](C(C)=O)[C@@H]3C2=CO1`: the Potency result in experiment [1], in experiment [2], in experiment [4] and in experiment [6] was “inactive” in each case.

Regarding `Cc1ccc(NC(=O)C(C)C)cc1C1CCN(Cc2ccc(Oc3ccc(F)c(F)c3)cc2)CC1`, the Potency entry in experiment [1], in experiment [5] and in experiment [4] was “inactive” each time.

Take `Oc1cccc(-c2c3nc(c(-c4cccc(O)c4)c4ccc([nH]4)c(-c4cccc(O)c4)c4nc(c(-c5cccc(O)c5)c5ccc2[nH]5)CC4)C=C3)c1`: the Potency entry in experiment [5] was “inactive”.

Consider `C/C=C/C=C/c1cc2c(C=O)c(O)c(CC=C(C)C)cc2o1`, for which the Potency result in experiment [1], in experiment [4] and in experiment [6] was “inactive” each time. The Potency in experiment [3] was 21.2 µM (active).

As to `CC[C@@H]1C[C@]1(NC(=O)[C@@H]1C[C@@H]2CN1C(=O)[C@H](C(C)(C)C)NC(=O)OCC(C)(C)CCCCc1cccc3c1CN(C3)C(=O)O2)C(=O)NS(=O)(=O)C1CC1`, the Potency result in experiment [1], in experiment [2], in experiment [3], in experiment [4] and in experiment [6] was “inactive” each time.

On to `CC(C)NC(=O)COc1cccc(-c2nc(Nc3ccc4[nH]ncc4c3)c3ccccc3n2)c1`, for which the Potency entry in experiment [1], in experiment [3], in experiment [4] and in experiment [6] was “inactive” each time.

For the compound `CCCn1cc2c(nc(NC(=O)Nc3ccc(OC)cc3)n3nc(-c4ccco4)nc23)n1`, the Potency result in experiment [1], in experiment [2], in experiment [4] and in experiment [6] was “inactive” in each case.

As for `O=C(Nc1ccccc1C(=O)Nc1ccc(CCO)cc1)c1ccc([N+](=O)[O-])cc1`, the Potency result in experiment [1], in experiment [5], in experiment [4] and in experiment [6] was “inactive” in each case.

Consider `Cn1ncnc1[C@H]1c2n[nH]c(=O)c3cc(F)cc(c23)N[C@@H]1c1ccc(F)cc1`, for which the Potency entry in experiment [1], in experiment [2], in experiment [3], in experiment [4] and in experiment [6] was “inactive” each time.

As for `CC(C)S(=O)(=O)NC[C@@H]1CC(c2ccc(N3CCCC3)c(F)c2)=NO1`, the Potency result in experiment [1], in experiment [5], in experiment [4] and in experiment [6] was “inactive” throughout.

Take `CC/C(C)=C/C(=O)OC1C(OC2(C)CCC3C(C4C(C)CCC42)C3(C)C)OC(C)C(O)C1O` (configuration not stated): the Potency entry in experiment [1], in experiment [2], in experiment [4] and in experiment [6] was “inactive” throughout.

For the compound `C=C1C(=O)OC2C=C(C)CC/C=C(\CO)CC(O)C12` (configuration not stated), the Potency entry in experiment [1], in experiment [5], in experiment [4] and in experiment [6] was “inactive” in each case.

On to `C=CC(C)(O)CC[C@@H]1[C@@]2(C)CCCC(C)(C)C2CC[C@@]1(C)O` (some centres not stated), for which the Potency entry in experiment [5], in experiment [2], in experiment [3], in experiment [4] and in experiment [6] was “inactive” throughout.

As for `CCC/C=C/c1cc2c(C=O)c(O)c(CC=C(C)C)cc2o1`, the Potency result in experiment [5], in experiment [2], in experiment [4] and in experiment [6] was “inactive” in each case. Also, in experiment [3], the Potency is 23.8 µM (active).

Turning to `C=C1/C(=C/C=C2\CCC[C@@]3(C)C2CCC3[C@H](C)/C=C/[C@@H](O)C2CC2)C[C@@H](O)C[C@@H]1O` (some centres not stated), the Potency entry in experiment [5], in experiment [2], in experiment [3] and in experiment [4] was “inactive” throughout.

In the case of `CO[C@H]1O[C@@H]2O[C@@]3(C)CCC4[C@H](C)CCC([C@H]1C)[C@]42OO3` (some centres not stated), the Potency result in experiment [5], in experiment [2], in experiment [3], in experiment [4] and in experiment [6] was “inactive” throughout.
